# Results published in PubChem BioAssay.
# The source made the active and inactive calls.
# Columns and labels:
# [1] = tested on: Plasmodium falciparum Sir2 (PF13_0152, Sir2A); assay: Plasmodium falciparum Sir2A binding compounds – biochemical, small-molecule microarray, 635 nm fluorescence, primary screen (AID 1098); conditions: fluorescence 635 nm, higher = more signal;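 also: score merges spot fluorescence intensity with its signal-to-noise ratio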
# [2] = probe aDKK1 binding to arrayed compounds – biochemical, biotinylated probe, 635/667 nm fluorescence, primary screen (AID 1099); conditions: small-molecule microarray, higher = more signal;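 also: score merges 667nm spot fluorescence with signal to noise across triplicate slides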
# [3] = probe aCHRDL2 binding to arrayed compounds – biochemical, biotinylated probe, 635/667 nm fluorescence, primary screen (AID 1100); conditions: small-molecule microarray, higher = more signal
# [4] = change in splice reporter luminescence, either direction, cell-based, HEK293, spliceosome inhibition project, primary screen (AID 1101); conditions: HEK293 splicing luciferase reporter, 24 h, higher = more signal, called active from +8 up or from −8 down;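 also: HEK293 cells carrying a splicing-competent luciferase reporter gene; test concentration not given here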
# [5] = molecular target: Fibroblast growth factor 10 (Homo sapiens) (UniProt O15520); assay: compounds binding fibroblast growth factor 10 – biochemical, small-molecule microarray, 635 nm fluorescence, primary screen (AID 1102); conditions: FGF10 binding, fluorescence 635 nm, higher = more signal
# [6] = tested on: glycogen synthase kinase-3 (GSK3A per assay name; protocol says GSK3B); assay: compounds binding glycogen synthase kinase-3 – biochemical, small-molecule microarray, 635 nm fluorescence, GSK3A, primary screen (AID 1103); conditions: fluorescence 635 nm, higher = more signal; also: the record names both GSK3A and GSK3B
# [7] = molecular target: Epidermal growth factor receptor (Homo sapiens) (UniProt P00533); assay: compounds binding epidermal growth factor receptor – biochemical, small-molecule microarray, 635 nm fluorescence, primary screen (AID 1104); conditions: EGFR binding, higher = more signal;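 also: score merges 667 nm emission intensity with spot signal to noise over triplicate slides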
# [8] = molecular target: Follistatin-related protein 3 (Homo sapiens) (UniProt O95633); assay: compounds binding follistatin-related protein 3 – biochemical, small-molecule microarray, 635 nm fluorescence, primary screen (AID 1105); conditions: FSTL3 binding, higher = more signal;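 also: score merges emission near 667 nm and signal to noise per printed spot across three slides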
# [9] = molecular target: Dickkopf-related protein 1 (Homo sapiens) (UniProt O94907); assay: small molecules binding DKK1 protein – biochemical, small-molecule microarray, 635 nm fluorescence scan, primary screen (AID 1106); conditions: higher = more signal;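 also: score merges emission near 667 nm with signal to noise over three replicate slides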
# [10] = tested on: Inhibin beta A chain (activin A); assay: small molecules binding activin A – biochemical, small-molecule microarray, 635 nm fluorescence scan, primary screen (AID 1107); conditions: INHBA, higher = more signal;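 also: mouse activin A protein probed at 4.33 µg/mL on printed slides; score merges bound-protein fluorescence near 667 nm with spot signal-to-noise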
# [11] = tested on: Human papillomavirus type 1a protein E7 (residues 44-93); assay: small molecules binding HPV E7 44-93 – biochemical, small-molecule microarray, residues 44-93, 635 nm fluorescence, primary screen (AID 1108); conditions: fluorescence 635 nm, higher = more signal;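 also: E7 fragment applied at 1 µg/mL in TBST for 1 h at 4 C; score combines spot fluorescence with its signal to noise ratio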
# [12] = hepatitis C replication reporter changes, two-sided – Huh7 cells, luciferase reporter, HCV replication inhibitor project, primary screen (AID 1109); conditions: Huh7 HCV replicon luciferase reporter, 48 h; higher = more signal;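 also: huh7 hepatoma cells harbouring a luciferase neomycin HCV replicon reporter; luciferase luminescence as measure of HCV replicon replication; test concentration not given here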
# [13] = molecular target: Left-right determination factor 2 (Homo sapiens) (UniProt O00292); assay: small molecules binding LEFTY2 protein – biochemical, small-molecule microarray, 635 nm fluorescence scan, primary screen (AID 1110); conditions: higher = more signal
# [14] = molecular target: Calmodulin-1 (Homo sapiens) (UniProt P0DP23); assay: small molecules binding calmodulin-1 with EGTA – biochemical, small-molecule microarray, Cy5-labelled CALM1, profiling panel (AID 1111); conditions: Cy5-CALM1 binding fluorescence, higher = more signal;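 also: labelled calmodulin applied in Tris saline Tween buffer holding calcium plus EGTA and DTT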
# [15] = molecular target: Calmodulin-1 (Homo sapiens) (UniProt P0DP23); assay: small molecules binding Ca-loaded calmodulin-1 – biochemical, small-molecule microarray, Cy5-labelled CALM1, plus calcium, artefact control for SMM control-protein annotation, profiling panel (AID 1112); conditions: Cy5-CALM1 binding fluorescence, higher = more signal;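 also: score merges spot fluorescence with signal to noise from triplicate slides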
# [16] = probe aWnt5a binding to arrayed compounds – biochemical, biotinylated probe, 635/667 nm fluorescence, primary screen (AID 1113); conditions: small-molecule microarray, higher = more signal;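 also: score merges 667 nm fluorescence intensity with signal-to-noise per printed feature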
# [17] = probe aShh binding to arrayed compounds – biochemical, biotinylated probe, 635/667 nm fluorescence, primary screen (AID 1114); conditions: small-molecule microarray, higher = more signal;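 also: probe is biotin-labelled aShh protein from a stem cell growth factor screen; measures binding of labelled protein to compounds printed on the slide; score merges feature fluorescence at 667 nm with signal-to-noise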
# [18] = probe aNog binding to arrayed compounds – biochemical, biotinylated probe, 635/667 nm fluorescence, primary screen (AID 1115); conditions: small-molecule microarray, higher = more signal;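 also: probe is biotinylated aNog protein used at 0.15 µg/mL for 1 h at 4 C; z-score combines 667 nm fluorescence of each spot with its signal to noise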
# [19] = molecular target: Torsin-1A-interacting protein 1 (Homo sapiens) (UniProt Q5JTV8); assay: compound microarray binding of lysate hLAP1 – cell lysate, small-molecule microarray, COS7 lysate, 635/667 nm fluorescence, primary screen (AID 1116); conditions: 635 nm fluorescence, higher = more signal
# [20] = molecular target: Alpha-bungarotoxin (Bungarus multicinctus) (UniProt P60615); assay: compounds binding labelled alpha-BTX control protein – biochemical, small-molecule microarray, Alexa647 label, 635/667 nm fluorescence, artefact control for SMM control protein annotation, profiling panel (AID 1117); conditions: alpha-BTX-A647 binding fluorescence, higher = more signal
# Sequence of Alpha-bungarotoxin (Bungarus multicinctus) (P60615 whole entry, looked up): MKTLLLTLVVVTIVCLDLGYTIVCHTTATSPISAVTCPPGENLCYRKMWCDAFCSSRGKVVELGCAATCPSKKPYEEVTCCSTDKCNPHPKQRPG
# Sequence of Follistatin-related protein 3 (Homo sapiens) (O95633 whole entry, looked up): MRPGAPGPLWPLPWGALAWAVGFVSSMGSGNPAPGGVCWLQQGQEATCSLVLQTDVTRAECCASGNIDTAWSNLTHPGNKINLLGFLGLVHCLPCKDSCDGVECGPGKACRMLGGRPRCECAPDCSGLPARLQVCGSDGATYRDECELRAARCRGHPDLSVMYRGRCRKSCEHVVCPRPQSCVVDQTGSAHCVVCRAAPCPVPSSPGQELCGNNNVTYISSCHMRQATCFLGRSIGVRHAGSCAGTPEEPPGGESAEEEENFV
# Sequence of Left-right determination factor 2 (Homo sapiens) (O00292 whole entry, looked up): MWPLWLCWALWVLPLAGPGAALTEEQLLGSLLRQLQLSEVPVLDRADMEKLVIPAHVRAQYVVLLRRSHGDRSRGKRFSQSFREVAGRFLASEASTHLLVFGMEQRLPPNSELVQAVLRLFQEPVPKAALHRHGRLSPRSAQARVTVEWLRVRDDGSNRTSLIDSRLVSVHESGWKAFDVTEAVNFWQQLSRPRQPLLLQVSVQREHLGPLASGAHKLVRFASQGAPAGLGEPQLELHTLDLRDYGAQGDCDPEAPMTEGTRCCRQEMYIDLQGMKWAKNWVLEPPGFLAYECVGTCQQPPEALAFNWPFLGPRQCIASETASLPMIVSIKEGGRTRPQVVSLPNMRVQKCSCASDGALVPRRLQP
# Sequence of Dickkopf-related protein 1 (Homo sapiens) (O94907 whole entry, looked up): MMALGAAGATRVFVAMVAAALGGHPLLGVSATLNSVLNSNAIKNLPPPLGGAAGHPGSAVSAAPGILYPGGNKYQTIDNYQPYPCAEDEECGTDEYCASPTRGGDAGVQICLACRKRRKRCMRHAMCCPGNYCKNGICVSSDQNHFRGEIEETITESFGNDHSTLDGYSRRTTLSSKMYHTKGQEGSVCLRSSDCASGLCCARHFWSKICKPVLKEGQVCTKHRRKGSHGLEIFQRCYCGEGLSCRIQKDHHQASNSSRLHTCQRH
# Sequence of Fibroblast growth factor 10 (Homo sapiens) (O15520 whole entry, looked up): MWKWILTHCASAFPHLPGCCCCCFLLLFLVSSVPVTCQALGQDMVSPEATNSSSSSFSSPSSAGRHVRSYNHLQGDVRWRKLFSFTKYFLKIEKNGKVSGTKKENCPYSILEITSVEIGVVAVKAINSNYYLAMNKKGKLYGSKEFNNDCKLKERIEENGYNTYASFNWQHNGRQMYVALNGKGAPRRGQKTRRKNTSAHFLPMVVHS
# Sequence of Epidermal growth factor receptor (Homo sapiens) (P00533 whole entry, looked up): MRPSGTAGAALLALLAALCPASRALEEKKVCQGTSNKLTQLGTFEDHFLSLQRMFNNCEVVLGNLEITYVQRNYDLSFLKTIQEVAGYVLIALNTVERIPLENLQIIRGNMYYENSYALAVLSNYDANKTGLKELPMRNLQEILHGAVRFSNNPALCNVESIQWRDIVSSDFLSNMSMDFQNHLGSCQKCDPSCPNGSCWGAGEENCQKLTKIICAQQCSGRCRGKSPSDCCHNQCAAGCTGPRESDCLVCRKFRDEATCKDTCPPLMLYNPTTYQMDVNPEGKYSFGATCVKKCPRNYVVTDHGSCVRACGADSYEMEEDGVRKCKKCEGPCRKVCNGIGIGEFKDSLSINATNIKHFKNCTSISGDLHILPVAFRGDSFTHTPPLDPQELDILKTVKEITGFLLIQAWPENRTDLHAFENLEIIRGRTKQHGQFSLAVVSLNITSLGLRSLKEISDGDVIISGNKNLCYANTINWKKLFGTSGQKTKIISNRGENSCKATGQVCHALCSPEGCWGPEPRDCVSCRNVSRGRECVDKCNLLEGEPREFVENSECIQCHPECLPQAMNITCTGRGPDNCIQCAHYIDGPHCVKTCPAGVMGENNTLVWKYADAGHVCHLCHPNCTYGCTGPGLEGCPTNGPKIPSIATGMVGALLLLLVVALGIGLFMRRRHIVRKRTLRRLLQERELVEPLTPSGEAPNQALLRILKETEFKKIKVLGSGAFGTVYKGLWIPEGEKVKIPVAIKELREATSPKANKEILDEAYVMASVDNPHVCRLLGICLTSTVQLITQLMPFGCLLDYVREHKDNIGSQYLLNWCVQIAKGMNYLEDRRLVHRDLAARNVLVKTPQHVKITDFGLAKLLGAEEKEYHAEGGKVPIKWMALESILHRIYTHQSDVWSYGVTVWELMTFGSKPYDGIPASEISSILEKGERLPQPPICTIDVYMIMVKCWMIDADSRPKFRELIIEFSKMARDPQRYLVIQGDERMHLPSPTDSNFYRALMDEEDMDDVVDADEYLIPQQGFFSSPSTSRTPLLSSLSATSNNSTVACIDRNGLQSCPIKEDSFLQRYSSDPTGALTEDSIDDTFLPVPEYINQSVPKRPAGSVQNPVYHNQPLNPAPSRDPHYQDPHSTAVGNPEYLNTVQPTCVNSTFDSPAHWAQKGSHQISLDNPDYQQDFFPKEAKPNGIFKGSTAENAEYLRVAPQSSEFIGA
# Sequence of Torsin-1A-interacting protein 1 (Homo sapiens) (Q5JTV8 whole entry, looked up): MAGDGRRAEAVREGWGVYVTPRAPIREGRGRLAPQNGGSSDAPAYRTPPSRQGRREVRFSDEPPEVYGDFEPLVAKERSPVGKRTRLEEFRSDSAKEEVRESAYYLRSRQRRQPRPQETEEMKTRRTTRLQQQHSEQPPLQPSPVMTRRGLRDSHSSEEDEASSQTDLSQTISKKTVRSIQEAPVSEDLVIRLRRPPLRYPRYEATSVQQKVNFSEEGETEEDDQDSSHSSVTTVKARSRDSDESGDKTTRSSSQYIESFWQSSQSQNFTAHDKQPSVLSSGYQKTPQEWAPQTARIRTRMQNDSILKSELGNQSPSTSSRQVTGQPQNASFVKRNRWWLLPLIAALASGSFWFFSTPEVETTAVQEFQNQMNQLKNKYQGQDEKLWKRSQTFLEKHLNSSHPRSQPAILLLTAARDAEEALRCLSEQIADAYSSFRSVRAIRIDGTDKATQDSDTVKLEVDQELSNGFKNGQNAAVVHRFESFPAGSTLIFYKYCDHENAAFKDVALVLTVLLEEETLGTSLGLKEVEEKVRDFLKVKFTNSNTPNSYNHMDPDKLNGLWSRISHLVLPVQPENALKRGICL
SMILES,composite z-score [1],composite z-score [2],composite z-score [3],z-score [4],composite z-score [5],composite z-score [6],composite z-score [7],composite z-score [8],composite z-score [9],composite z-score [10],composite z-score [11],z-score [12],composite z-score [13],composite z-score [14],composite z-score [15],composite z-score [16],composite z-score [17],composite z-score [18],composite z-score [19],composite z-score [20]
COc1ccc([Si](C)(C)[C@@H]2[C@@H](CC(=O)N3Cc4ccccc4C[C@H]3CO)O[C@]3(C(=O)N(Cc4cccc(N5C(=O)COc6ccccc65)c4)c4ccccc43)[C@H]2C)cc1,0.321,0.542,-0.602,-1.82 (inactive),0.904,0.901,0.925,1.13,1.01,0.729,1.2,-3.61,0.806,1.39,0.0626,-0.103,-0.214,-0.253,0.875,0.875
O=C1c2ccccc2[C@@]2(Cc3ccccc3N(Cc3ccccc3)C2=O)[C@H](c2ccc(CO)cc2)N1Cc1ccccc1C(F)(F)F,1.1,0.0463,0.847,0.0517 (inactive),-0.665,-0.866,-1.09,-0.71,-1.38,0.581,-0.648,-0.353,-1.3,-0.457,-0.176,-0.157,0.0684,0.549,0.0154,-0.32
[N-]=[N+]=NCc1ccccc1C[C@@]1(C(=O)NCc2ccccc2)N=C(c2ccc(OCCCO)cc2)O[C@@H]1c1ccccc1CN=[N+]=[N-],1.39,1.09,1.06,0.48 (inactive),0.639,1.13,-0.286,-0.0894,-0.242,0.123,-0.0428,-2.52,-0.372,1.51,0.924,0.178,0.274,1.88,2.59,1.49
CN1C(=O)C2C=CC(C(O)C=Cc3ccc([N+](=O)[O-])cc3)N(N3CCCCC3)C2C1=O (stereo not given),1.38,1.6,1.34,1.47 (inactive),0.928,1.28,0.726,1.1,0.256,1.35,0.974,0.789,0.443,2.44,0.925,0.613,0.926,1.66,0.856,2.07
CCCNC(=O)[C@@]1(C)c2ccccc2C(=O)N(Cc2cc(C(F)(F)F)cc(C(F)(F)F)c2)[C@H]1c1ccc(CO)cc1,0.0609,0.21,0.608,-0.542 (inactive),-0.0617,-0.196,-0.708,-0.808,-0.408,-0.605,1.23,-1.16,-0.657,0.0189,0.168,0.0377,-0.297,-0.158,1.61,0.919
